Data published in PubChem BioAssay AID2069 (Sanford-Burnham Center for Chemical Genomics, 2009).
Out of some 1,200 compounds screened, about 210 (18%) were called active. Rule as the data show it: active = inhibition above about 30%; inactive = the rest. Not all results are given here.

Experiment: fluorescence readout artefact check – biochemical, HTRF, uHTS, artefact control for SUMOylation inhibitor project, confirmation (AID 2069)
Details: HTRF interference counterscreen, at 35 µM, active compounds read high

Structure (SMILES)	inhibition
CC1CCN(Cc2cc(=O)oc3cc(O)c(Cl)cc23)CC1	50.5% (active)
CN(C)c1cc(N/N=C/c2ccccc2C(F)(F)F)nc(N(C)C)n1	-2.9% (inactive)
CCOc1ccc(-n2c(SCC(=O)Nc3ccc(CC)cc3)nc3n[nH]c(C)c3c2=N)cc1	23.6% (inactive)
O=C1NC(=O)c2cc(NC(=O)C3CCCCC3)ccc21	25.4% (inactive)
O=C(CC1S/C(=N/N=C/C=C/c2ccccc2)NC1=O)Nc1ccc(Cl)c(Cl)c1 (stereo not drawn)	-11.6% (inactive)
Nc1c(C(=O)N/N=C/c2cccnc2)oc2nc(-c3ccco3)cc(-c3ccco3)c12	20% (inactive)
Cc1oc2c(c(C)cc3oc(=O)c(CC(=O)N[C@H](C(=O)O)C(C)C)c(C)c32)c1C	56.9% (active)
COc1ccc(C(=O)N2CCC(O)(c3ccc(F)cc3)CC2)cc1OC	39% (active)
Cc1nc2ccccc2c(=O)n1/N=C/c1ccc(O)c(O)c1O	7.15% (inactive)
COc1ccccc1CNC(=O)COC(=O)c1cc(-c2ccco2)nc2ccccc12	12.6% (inactive)
CC(C)=CCC1=C(OCC(=O)O)C(=O)c2ccccc2C1=O	-6.2% (inactive)
O=C(COC(=O)c1cc(NS(=O)(=O)c2cccs2)ccc1O)Nc1cc(Cl)ccc1Cl	13.8% (inactive)
O=c1c2cc(N3CCOCC3)ccc2[nH]c(=S)n1CC1CCCO1 (stereo not drawn)	55.1% (active)
CC(=O)c1ccc(NC(=S)Nc2cccc3ccccc23)cc1	14.1% (inactive)
COc1ccc(-n2c3nc4ccccc4nc3c3c(=N)oc(C)nc32)cc1	-1.2% (inactive)
CCN(CC)CCOC(=O)c1ccc(N/C=C(/C#N)c2nc(-c3ccc(OC)c(OC)c3)cs2)cc1	6.75% (inactive)
C/C(=N\OCc1nc2ccccc2c(=O)n1/N=C/c1cc([N+](=O)[O-])ccc1O)c1ccccc1	-16.2% (inactive)
NC(=O)N/N=C/c1ccc2cccc(OCc3ccccc3)c2n1	68.3% (active)
CCCCCCCC(=O)Nc1ccc(C(=O)N/N=C/c2cccc([N+](=O)[O-])c2)cc1	-8.25% (inactive)
Cn1c2ccccc2c(=O)n2c(=O)c3ccccc3cc12	8.7% (inactive)
Cc1cc(C)c(S(=O)(=O)/N=C2/C=C(SCC(=O)O)C(=O)c3ccccc32)cc1C	-10.7% (inactive)
Cc1ccc(C)c(OCC(=O)Nc2nonc2NC(=O)COc2cc(C)ccc2C)c1	-13.6% (inactive)
CC(=O)C1=C(O)C=C(c2ccco2)CC1c1ccco1 (stereo not drawn)	-2.85% (inactive)
Cc1ccc(C(=O)N[C@H](C(=O)Nc2cc(Cl)cc(Cl)c2)C(C)C)cc1	3.15% (inactive)

Structure (SMILES)	inhibition
COc1ccc(C)c2sc(NC(=O)c3cccc(N4C(=O)CCC4=O)c3)nc12	21% (inactive)
CCOC(=O)CCc1c(C)c(C#N)c2[nH]c3ccccc3n2c1=O	2.5% (inactive)
O=C(NN1C(=O)/C(=C/C=C/c2ccco2)SC1=S)c1ccncc1	16.8% (inactive)
O=C(N=Nc1c(O)n(Cc2ccccc2)c2ccccc12)c1cc2ccccc2cc1O	10.8% (inactive)
CC1=NN(c2ccc(C)cc2C)C(=O)C1C(c1cccc(O)c1)C1C(=O)N(c2ccc(C)cc2C)N=C1C (stereo not drawn)	-2.1% (inactive)
CC(C)CNC1=CC(=O)CC(c2ccco2)C1 (stereo not drawn)	-0.9% (inactive)
COc1cc(Br)c(C(=O)c2nccc3cc(OC)c(OC)cc23)cc1OC	3.15% (inactive)
COc1cc2c(C#N)c(N3CCN(c4ccccc4OC)CC3)nc(N)c2c(N)n1	16.6% (inactive)
COc1ccc(-n2nc3cc(C)c(N)c(Br)c3n2)cc1	-14.3% (inactive)
Cc1ccc(Cn2cccc(NS(C)(=O)=O)c2=O)cc1	-3.15% (inactive)
NCCSc1c(-c2ccccc2)[nH]c2ccccc12	0.7% (inactive)
O=[N+]([O-])c1ccc(C=Nc2ccc(Cl)c([N+](=O)[O-])c2)s1	6.5% (inactive)
CN(C)CCCn1c(N)c(C#N)c2nc3ccccc3nc21	39.2% (active)
COC(=O)c1c(C)oc(C)c1S(=O)(=O)NC(C)(C)C	3.5% (inactive)
Cc1cc(C)cc(NC(=S)Nc2cccc3ccccc23)c1	-13.7% (inactive)
Cc1cc2oc(C(=O)Nc3ccc(S(=O)(=O)Nc4nccs4)cc3)cc(=O)c2cc1Cl	-9.2% (inactive)
C/C(=N\NC(=O)c1cc(O)ccc1O)c1cccc(NC(=O)c2ccc(Cl)cc2)c1	-7.9% (inactive)
COc1ccc2[nH]c3c(=O)n(CCCC(=O)NC4CCC(C)CC4)c(=S)[nH]c3c2c1 (stereo not drawn)	6.2% (inactive)
O=c1[nH]c(=S)[nH]c(O)c1N=Nc1ccc(-c2ccccc2)cc1[N+](=O)[O-]	16.1% (inactive)
C[C@@H]1CN=C2N(CCNC(=O)CCC3CCCCC3)[C@H](Cc3ccc(O)cc3)CN21	1.3% (inactive)
CC1CCCCC1NC(=O)c1cc2c(=O)n3ccccc3nc2n1C (stereo not drawn)	57.8% (active)
COc1cccc(-c2nc(SCC(=O)Nc3nc(-c4ccccc4)c(C)s3)[nH]c(=O)c2C#N)c1	-0.65% (inactive)
O=C(O)c1cccc(N2C(=O)/C(=C/c3ccc(SCc4ccc(Cl)cc4)o3)SC2=S)c1	14.9% (inactive)
N=c1c2cn[nH]c2nc(SCC(=O)c2ccc(Br)cc2)n1-c1ccc(Br)cc1	0.5% (inactive)

Structure (SMILES)	inhibition
COc1ccccc1NC(=O)Cn1c(O)c(N=NC(=O)c2ccccc2O)c2ccccc21	2.2% (inactive)
Cc1[nH][nH]c(=O)c1C(c1ccc(-c2ccccc2C(=O)O)o1)c1c(C)[nH][nH]c1=O	9.65% (inactive)
CCCc1cc(=O)oc2cc(OCC(=O)Nc3ccc(S(N)(=O)=O)cc3)ccc12	21.4% (inactive)
Cc1cccc(NC2=C(NCCO)C(=O)c3ccccc3C2=O)c1	-25.1% (inactive)
O=[N+]([O-])c1c(NCCO)cc(N2CCCCCC2)c2nonc12	22.4% (inactive)
O=c1cc(CSc2nnnn2-c2ccccc2)nc(Nc2ccc(F)cc2)[nH]1	3.3% (inactive)
Cn1nccc1NC(=O)Nc1cccc(Br)c1	46.4% (active)
COc1ccc(-n2c(N)c(C(=O)NCC3CCCO3)c3nc4ccccc4nc32)c(OC)c1 (stereo not drawn)	24.9% (inactive)
CCN(CC)Cc1c(O)ccc2c(=O)c(Oc3ccccc3OC)coc12	42.6% (active)
N#Cc1c(-c2ccco2)cc(-c2cccnc2)nc1N	25.1% (inactive)
COc1cc(C)c2c(c1C=O)Oc1c(c(C)c(O)c3c1C(O)OC3=O)OC2=O (stereo not drawn)	12.4% (inactive)
O=C(NNc1cc(N2CCOCC2)nc(N2CCOCC2)n1)c1ccc(Cl)c(Cl)c1	-6.9% (inactive)
CCc1ccc(/C=C2/SC(=S)N(CCC(=O)Nc3ccc(C(=O)O)cc3)C2=O)cc1	8.2% (inactive)
COc1cccc(/C=N\NC(=O)C2=NNC(=O)C2C)c1O (stereo not drawn)	24.4% (inactive)
Cc1cc(OC(C(=O)O)c2ccccc2)c2c(C)c(Cc3ccccc3)c(=O)oc2c1 (stereo not drawn)	21.4% (inactive)
CC1=NN(c2ccccc2)C(=O)/C1=C/c1ccc(Cl)cc1	-10.2% (inactive)
Cc1c(CC(=O)N2CCN(C(=O)C3COc4ccccc4O3)CC2)c(=O)oc2c(C)c(O)ccc12 (stereo not drawn)	66.6% (active)
COc1ccccc1C(=O)Nc1sc2c(c1C(=O)NCc1ccco1)CCCC2	33.8% (active)
Cc1nn2c3c(cnc2c1-c1ccc(Cl)cc1)C(=O)CC(c1ccco1)C3 (stereo not drawn)	-0.9% (inactive)
CC(C)N1CCC2(CC1)C(C#N)=C(N)NC(S)=C2C#N	33.9% (active)
CCOc1ccc(/C=N/NC(=O)c2cc(-c3ccco3)nc3ccccc23)cc1	15.3% (inactive)
Cc1ccc(NC(=O)CCC(=O)OCC(=O)c2ccc(-c3ccccc3)cc2)cc1	-1.75% (inactive)
CN(Cc1ccco1)C(=O)c1cc2c(s1)-c1ccc(Cl)cc1S(=O)(=O)C2	-9.15% (inactive)
Cc1cc(/C=C2\C(=N)N3N=C(c4ccco4)SC3=NC2=O)c(C)n1Cc1ccccc1	7.7% (inactive)

Structure (SMILES)	inhibition
Nc1ccc(N2CCN(CCCCN3C(=O)C4CCCN4C3=O)CC2)cc1 (stereo not drawn)	-7% (inactive)
S=C(NCc1ccc2c(c1)OCO2)Nc1ccc2nsnc2c1	-0.25% (inactive)
N#Cc1c(N)n(CCOC(=O)c2ccc(Cl)cc2)c2nc3ccccc3nc12	10.8% (inactive)
Cc1cccc(NC(=O)CC2Nc3cccc4cccc(c34)NC2=O)c1 (stereo not drawn)	-17.8% (inactive)
O=C(O)CN1C(=O)/C(=C\c2cc([N+](=O)[O-])ccc2OCc2ccccc2Cl)SC1=S	8.45% (inactive)
CC1=CC(C)(C)N2C(=O)C(=Nc3ccc(O)cc3)c3cccc1c32	-3.6% (inactive)
COCCn1c(N)c(C(=O)NCC2CCCO2)c2nc3ccccc3nc21 (stereo not drawn)	42.4% (active)
S=c1[nH]nc(-c2ccncc2)n1/N=C/c1cn(-c2ccccc2)nc1-c1ccc(Cl)cc1	-1.35% (inactive)
Cn1nccc1NC(=O)Nc1cccc(Cl)c1	42.6% (active)
CCOC(=O)Cn1c2ccccc2c2nc3ccccc3nc21	25.7% (inactive)
CCOC(=O)C1=C(C)NC(=O)CC1c1cc2c(cc1[N+](=O)[O-])OCO2 (stereo not drawn)	-4.35% (inactive)
CC(=O)NC1C(=O)N(CCN2CCOCC2)c2ccc(Cl)cc21 (stereo not drawn)	25.8% (inactive)
O=C(O)CCCN1C(=O)/C(=C/C=C/c2ccco2)SC1=S	11.7% (inactive)
CCOc1ccc(C(Nc2cccnc2)c2cc(Cl)c3cccnc3c2O)cc1 (stereo not drawn)	14.3% (inactive)
C=CCn1c(N)c(C(=O)Nc2cccc(C)c2)c2nc3ccccc3nc21	6.4% (inactive)
O=C(c1ccc2c(c1)[nH]c(=S)n1c3ccccc3nc21)N1CCN(c2ncccn2)CC1	11.9% (inactive)
C=CCNc1nc(NCc2ccccc2)c(C#N)c2c1CN(C)CC2	18.9% (inactive)
S=c1[nH]nc(-c2ccc(Cl)cc2)n1/N=C/C=C/c1ccco1	-4.3% (inactive)
Nc1c(C(=O)NCc2ccco2)c2nc3ccccc3nc2n1CCc1ccccc1F	15.7% (inactive)
O=c1[nH]c(Nc2ccccc2)cc2ccccc12	41% (active)
COc1cc(NS(=O)(=O)c2ccc(NC(=S)NC(=O)/C=C/c3ccco3)cc2)ncn1	25.8% (inactive)
